Activity calls are given as the source filed them. The rule behind the calls is not given here.

Pantothenate synthetase (Mycobacterium tuberculosis (strain ATCC 25618 / H37Rv)), sequence (P9WIL5 whole entry, looked up): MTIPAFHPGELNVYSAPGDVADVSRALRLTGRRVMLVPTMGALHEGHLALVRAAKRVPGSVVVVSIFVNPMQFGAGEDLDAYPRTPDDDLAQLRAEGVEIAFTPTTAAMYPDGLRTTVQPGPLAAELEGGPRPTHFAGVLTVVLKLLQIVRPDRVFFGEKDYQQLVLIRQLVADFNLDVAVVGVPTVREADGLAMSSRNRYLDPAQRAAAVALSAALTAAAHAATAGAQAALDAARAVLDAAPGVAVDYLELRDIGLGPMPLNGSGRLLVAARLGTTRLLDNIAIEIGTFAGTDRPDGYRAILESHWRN

This experiment concerns the target Pantothenate synthetase (Mycobacterium tuberculosis (strain ATCC 25618 / H37Rv)) (UniProt P9WIL5). Kind of experiment: Recombinant Mtb pantothenate synthetase (PanC) inhibitors, coupled enzyme, confirmatory (AID 375).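 Note: 0% = full reaction with vehicle and 100% = no enzyme background.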 Particulars: coupled enzyme assay; at 10 µM, stronger effect = higher value.
Take `CCN(CC)S(=O)(=O)c1ccc2oc(SCc3ccc(F)cc3)nc2c1`: the inhibition is 5% (inactive). Regarding `C=C(c1ccc(O)cc1)c1ccc(O)cc1`, the inhibition is 0% (inactive). Regarding `CCCC(C)C(=O)Nc1ccc(C(N)=O)cc1` (stereo not given), the inhibition was 3% (inactive). As to `c1ccc(CCc2nc(-c3cccnc3)no2)cc1`, the inhibition was 0% (inactive). On to `CC(=O)N(C(C)=O)c1c(C#N)c(C)n(-c2ccccc2)c1C(=O)c1ccccc1`, for which the inhibition is 0% (inactive).

In the case of `COc1ccccc1-n1c(SCC(=O)Nc2ccc3c(c2)OCO3)nc2c(c1=O)SCC2`, the inhibition is 0% (inactive). As for `COc1cccc(C(=O)NCc2nnc(SCC(=O)Nc3nccs3)n2-c2ccccc2)c1`, the inhibition is 2% (inactive). For `O=C(C1CCCN(S(=O)(=O)c2cnc[nH]2)C1)N1CC(=O)N(CCc2ccccc2)C(=O)C1` (stereo not given) the value was 0% (inactive); for `Cc1cc(C)c(NC(=O)CSc2nnc(-c3ccncc3)n2Cc2ccco2)c(C)c1`, 0% (inactive). For `CCOc1ccccc1N(C(=O)c1ccco1)C(C(=O)NC1CCCC1)c1cccnc1` (stereo not given) the value was 0% (inactive).

For the compound `CC(C)NC(=O)c1ccccc1NC(=O)CCS(=O)(=O)Cc1ccccc1`, the inhibition was 2% (inactive).

For the compound `COC(=O)CNc1nc(C2CC2)nc2c1nnn2Cc1ccccc1Cl`, the inhibition is 6% (inactive). Turning to `C=Cn1nc(C)c2ccccc2c1=O`, the inhibition was 0% (inactive).

`CCOC(=O)C1CCCN(C(=O)c2cc(=O)c3ccccc3o2)C1` (stereo not given): the inhibition is 5% (inactive). For `O=C(c1ccco1)N(Cc1cc2ccccc2[nH]c1=O)C1CCCCC1` the value was 0% (inactive). Take `O=S(=O)(c1ccc2c(c1)OCCO2)N1CCN(Cc2ccc3c(c2)OCO3)CC1`: the inhibition is 4% (inactive).

As for `O=C(Nc1nonc1NC(=O)C1CCCCC1)C1CCCCC1`, the inhibition was 0% (inactive).

Regarding `CNC(=O)CSc1nnc(-c2cc(C)cc(C)c2)o1`, the inhibition was 7% (inactive). As to `COc1ccc(OC)c(Nc2nc(-c3sc(N)nc3C)cs2)c1`, the inhibition is 0% (inactive). The result for `O=C(CSc1ncn[nH]1)c1ccco1` reads 0% (inactive).

In the case of `Cc1cccc(-n2ncc(C#N)c2N)c1`, the inhibition is 1% (inactive). The result for `CC(C)C(C(=O)Nc1ccc2c(c1)OCCO2)N1C(=O)c2ccccc2C1=O` (stereo not given) reads 0% (inactive).

As for `Cc1cc(-c2ccccc2)c(C#N)c(N)n1`, the inhibition was 1% (inactive). For `CCOc1ccc2nc(N3CCC(C(=O)N4CCN(C5CCCCC5)CC4)CC3)sc2c1`, the inhibition was 0% (inactive).

With `Cc1cc(C)c(NC(=O)Cn2cc3c(n2)CCCC3)c(C)c1`, the inhibition was 0% (inactive). For the compound `CCOCCCN(Cc1cc2cc(C)cc(C)c2[nH]c1=O)C(=O)N(CC)CC`, the inhibition is 0% (inactive).

On to `COc1ccc(NC(=O)CN(c2ccc(C(C)C)cc2)S(=O)(=O)c2c(C)noc2C)cc1OC`, for which the inhibition is 0% (inactive). Regarding `CC1(C)Oc2ccc3ccc(=O)oc3c2C(N2CCCCC2)C1O` (stereo not given), the inhibition is 0% (inactive).

For the compound `CCCC(=O)N=C1SC2CS(=O)(=O)CC2N1c1ccc(CC)cc1` (stereo not given), the inhibition is 0% (inactive). For `COc1ccc(OC)c(CNC(=O)CCN2C(=O)COc3ccccc32)c1`, the inhibition is 5% (inactive). The result for `O=C(Cn1c(=O)[nH]c2ccsc2c1=O)NC1CCCCCC1` reads 7% (inactive). Regarding `NS(=O)(=O)c1cc2c(cc1Cl)NC(CSCc1ccccc1)=NS2(=O)=O`, the inhibition is 0% (inactive). `CCOC(=O)Cc1csc(/C(=N/O)C(N)=O)n1`: the inhibition is 3% (inactive). The result for `c1ccc(-c2noc(C3CCCCC3)n2)nc1` reads 0% (inactive).

Consider `Cc1cc2nc(C3CCN(CC4COc5ccccc5O4)CC3)[nH]c2cc1C` (stereo not given), for which the inhibition was 6% (inactive).

`CCN(CCCNC(=O)CCNC(=O)Cn1ccc2ccccc2c1=O)c1ccccc1`: the inhibition was 1% (inactive). The result for `O=C1CC(c2cccnc2)c2cc3c(cc2N1)OCO3` (stereo not given) reads 0% (inactive); that for `CCOc1ccccc1C1CC(=O)NC(SCC)=C1C#N` (stereo not given), 0% (inactive); that for `CC(C)Oc1cc2oc(=O)c3c(c2cc1Cl)CCC3`, 0% (inactive). Take `CC1=C(C(=O)OC2CCCC2)C(c2ccc(C)o2)C2=C(CC(c3cccs3)CC2=O)N1` (stereo not given): the inhibition was 0% (inactive).
